# In the library only some 8.7% were active in any assay of this set; here they are far more common.
# HP1b binding inh – HTS for Inhibitors of HP1-beta Chromodomain Interactions with Methylated Histone Tails; 390,000 tested, 0.56% active; Potency, µM (highest dose often 114 µM), without a hit: at the highest dose activity change, negative = inhibition, actives largely listed as inhibitors; AlphaScreen HP1-beta / biotin-H3K9me3 peptide binding; note: nearly all actives have a fitted effect of over 70% in size
# Target sequence (P83916 whole entry, looked up): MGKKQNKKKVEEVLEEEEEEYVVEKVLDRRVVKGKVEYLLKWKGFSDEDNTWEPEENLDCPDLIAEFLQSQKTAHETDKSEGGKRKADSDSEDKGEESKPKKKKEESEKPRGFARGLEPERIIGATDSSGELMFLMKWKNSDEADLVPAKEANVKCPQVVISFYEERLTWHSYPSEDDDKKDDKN
#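 HP1-beta protein (50 nM final) preincubated 30 min at room temperature with biotinylated H3(1-18)K9me3 peptide (50 nM) in PBS pH 7.4, 0.01% Tween-20, then compound added for 30 min. AlphaScreen streptavidin donor/nickel chelate acceptor beads (10 ug/mL final), 30 min dark, luminescence read.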
# BAZ2B block – qHTS Assay for Inhibitors of BAZ2B; 360,000 tested, 4.4% active; Bromodomain adjacent to zinc finger domain protein 2B (Homo sapiens), Q9UIF8; AlphaScreen BAZ2B-H3K14Ac peptide displacement; Potency, µM (top dose mostly 114 µM), inactives show at the highest dose activity change, negative = inhibition, actives largely listed as inhibitors; note: % is set by controls: 0 for no effect and ±100 for the full control effect; nearly all actives have a fitted effect of over 60% in size
#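 AlphaScreen luminescence quantifies BAZ2B engagement of H3K14Ac peptide; the protein and biotinylated peptide are both at 50 nM final, buffer PBS pH 7.4 with 0.01% Tween-20, all steps at room temperature.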
# Sfp inh – qHTS Assay for Inhibitors of Bacillus subtilis Sfp phosphopantetheinyl transferase (PPTase); Biochemical Sfp PPTase activity, qHTS; Potency, µM, without a hit: largest response in the series, negative = inhibition, most hits filed as inhibitors; 310,000 tested, 3.5% active;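 note: the enzyme is Sfp with the accession as filed and its product quenches rhodamine fluorescence; 0% = enzyme reaction without inhibitor and -100% = no enzyme wells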
#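 Buffer: 50 mM Hepes-Na pH 7.6, 10 mM MgCl2, 0.01% Nonidet P-40, 0.01% BSA. Enzyme 15 nM, pre-exposed to compound 15 min; substrates then added and fluorescence change tracked over 30 min.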
# G9a inh – qHTS Assay for Inhibitors of Histone Lysine Methyltransferase G9a. Histone-lysine N-methyltransferase EHMT2 (Homo sapiens), Q96KQ7. Potency, µM (series often up to 102 µM), for inactives: at the top dose activity, negative = inhibition, actives largely listed as inhibitors. G9a H3K9 monomethylation, AlphaScreen, 2 h. 350,000 tested, 8.8% active; note: % is set by controls: 0 for no effect and ±100 for the full control effect; nearly all actives have a fitted effect of over 75% in size
# Target sequence (Q96KQ7 913-1193 limits assumed): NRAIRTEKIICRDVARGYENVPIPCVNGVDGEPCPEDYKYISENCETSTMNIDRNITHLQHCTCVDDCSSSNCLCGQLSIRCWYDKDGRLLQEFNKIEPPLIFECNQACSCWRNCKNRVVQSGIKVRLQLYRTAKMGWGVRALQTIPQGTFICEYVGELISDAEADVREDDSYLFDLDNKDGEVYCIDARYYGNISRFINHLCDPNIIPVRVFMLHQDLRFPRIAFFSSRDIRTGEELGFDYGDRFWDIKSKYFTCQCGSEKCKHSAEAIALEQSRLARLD
#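 Methyltransferase reactions run at room temperature for 2 h (20 nM enzyme, 500 nM biotin-H3K9 peptide, 20 uM SAM) after a 15 min compound preincubation; product detected by AlphaScreen beads and anti-H3K9me1 antibody.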
# ALOX12 inh – Primary qHTS assay for inhibitors of human arachidonate 12S-lipoxygenase (ALOX12): Round 2 | 580,000 tested, 1.1% active | Potency, µM (doses to about 108 µM), for the others: at the highest dose activity change, negative = inhibition, usual class: inhibitors | purified 12hLO, xylenol orange hydroperoxide absorbance | Polyunsaturated fatty acid lipoxygenase ALOX12 (Homo sapiens), P18054; note: % is set by controls: 0 for no effect and ±100 for the full control effect
#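 Purified human 12hLO (150 nM final) in 25 mM Hepes, 0.01% Triton X-100, pH 7.0 was preincubated 15 min at room temperature with compound. Then 40 uM arachidonic acid was added, 30 min. Hydroperoxide was read by Fe-XO absorbance ratio 573/405 nm.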
# JMJD2A Tudor – qHTS Assay for Inhibitors of JMJD2A-Tudor Domain; Potency, µM (doses to about 114 µM), for the others: at the highest dose activity change, negative = inhibition, hits mostly inhibitors; Lysine-specific demethylase 4A (Homo sapiens), O75164; AlphaScreen JMJD2A-Tudor / H3K4me3 peptide binding; 390,000 tested, 4.4% active; note: % is set by controls: 0 for no effect and ±100 for the full control effect; nearly all actives have a fitted effect of over 50% in size
# An asterisk follows results filed as active; u = inconclusive; x = not tested or not shown; [ ] = remark or other dose. Calls come from the whole dose curve; as a rule, active = well fitted curve in the direction sought with a large enough effect; inconclusive = small, poorly fitted or top-dose-only effect, or another doubt; inactive = no such curve, though single readings can be large; an effect the other way counts as inactive or inconclusive. Potency is the fitted concentration of half-maximal effect.
SMILES,HP1b binding inh,BAZ2B block,Sfp inh,G9a inh,ALOX12 inh,JMJD2A Tudor
COc1cccc(NC(=O)CN(C)C(=O)c2cccc(S(=O)(=O)N3c4ccccc4CC3C)c2)c1 (configuration not stated),10.2%,2.4%,x,15.8µM*,-7.0%,-27.0%
CCOC(=O)c1c(-c2ccccc2)nc2ccccc2c1-c1ccccc1,x,x,x,x,-6.1%,x
Cc1cc(NC2CC(C)(C)NC(C)(C)C2)nc(C(C)C)n1,x,x,x,x,54.7%,x
N=c1c2c(ncn1-c1ccccc1)Oc1ccc3ccccc3c1C2c1ccc2c(c1)OCO2 (configuration not stated),x,x,x,x,x,44.7µM*
O=C(NCCc1ccccc1)/C(=C/c1ccco1)c1ccccc1,-18.0%,u,6.31µM*,10µM*,u,-32.7%
O=C(CSc1nc2ccccc2[nH]1)N=Nc1c(O)[nH]c2ccccc12,2.6%,-29.7%,-11.1%,44.7µM*,8.9%,-27.9%
O=C(C1CN(c2cccc(Cl)c2)C(=O)N1)N1CCOCC1 (configuration not stated),x,x,x,x,19.9%[176 µM],x
CC(NC(=O)c1ccc(Cl)cc1)c1nnc(SCC(=O)c2ccccc2)n1C (configuration not stated),x,x,x,x,-17.6%,x
Oc1oc(-c2ccco2)nc1C=Nc1ccccc1,1.7%,-11.1%,17.4%,-1.2%[12.7 µM],-26.9%,u
CCOC(=O)C1=C(O)C(=O)N(c2ccc(S(N)(=O)=O)cc2)C1c1cccc([N+](=O)[O-])c1 (configuration not stated),20.5%,-21.9%,-10.0%,u,-6.7%,-21.4%
Cc1ccc(Nc2nnns2)cc1,u,-37.2%,6.31µM*,5.62µM*,u,-23.2%
N#Cc1ccc(OCC(=O)Nc2nc(-c3cccnc3)cs2)cc1,44.1%,-3.0%,x,23.2%[12.7 µM],0.0%,-19.9%
CC(C(=O)O)C(=O)O,-18.1%,-3.9%,x,10µM*,-8.1%,79.4µM*
CCS(=O)(=O)c1ncc(Cl)c(C(=O)Nc2ccc(S(=O)(=O)N3CCC(C)CC3)cc2)n1,3.4%[57 µM],-26.6%[57.1 µM],-19.4%,44.7µM*,-13.0%,-29.9%
Cc1ccc(C2=NOC(=O)/C2=C\C=C\c2ccccc2)cc1,-29.6%,35.5µM*,28.2µM*,2.82µM*,1.12µM*,50.1µM*
Cc1nc2ccc(N=NC3=C(O)CCCC3=O)cc2s1,30.0%,-33.7%[57.1 µM],7.4%,39.8µM*,u,u
O=C(O)c1cccc(N2C(=O)c3cccc4cccc(c34)C2=O)c1,28.9%,-12.1%,12.2%,11.5%,2.3%,-8.2%
COC(=O)c1cccc(Cn2c(Cl)c(/C=N/NC(=O)c3ccco3)sc2=O)c1,36.7%,56.2µM*,6.2%,50.1µM*,-0.9%,-17.9%
CN(C)c1cccc(C(=O)N2CCC[C@H]2c2nc(-c3ccc(F)cc3)no2)c1,x,x,x,x,5.2%,x
CC(Sc1ncnc2sc(-c3ccccc3)cc12)C(N)=O (configuration not stated),26.0%,79.4µM*,-13.7%,x,-16.4%,-21.5%
Cc1ccc(S(=O)(=O)N2CCN(C(=O)COC(=O)c3ccc(O)cc3)CC2)c(C)c1,0.6%,3.1%,x,21.7%[0.501 µM],2.6%,89.1µM*
COc1ccc(C2C(C#N)=C(N)Oc3cc(C)n(Cc4ccc5c(c4)OCO5)c(=O)c32)cc1 (configuration not stated),x,x,x,x,-13.9%,x
CCOC(=O)c1[nH]c2ccc(Br)cc2c1NC(=O)CCN1CCCC(C)(C)C1,10.0%,-3.3%,-2.5%,8.91µM*,u,-4.1%
Cc1cccc2cc(C#N)c(SCC#N)nc12,9.5%,1.3%,-0.9%,25.1µM*,-14.4%,-31.7%
CCOc1ccc(C2=NC(c3cccs3)=Nc3ccc(C(C)C)cc3N2)cc1,-25.2%,22.4µM*,x,10µM*,6.8%,20µM*
SMILES,HP1b binding inh,BAZ2B block,Sfp inh,G9a inh,ALOX12 inh,JMJD2A Tudor
CC(C)c1ccc(/C=C2\CC/C(=C\C=N\N(C)C)C2=O)cc1,-1.6%,56.2µM*,79.4µM*,u,0.0%,u
Cc1noc(C)c1S(=O)(=O)N1CCC2(CC1)NCCc1c2[nH]c2ccccc12,x,x,x,x,-5.1%,x
C(=N\n1cnnc1)/c1ccccn1,27.5%,-3.6%,21.9%,9.8%[12.7 µM],0.0%,-14.2%
N#Cc1c(-c2ccco2)nc(SCC(=O)Nc2cccc(Cl)c2)[nH]c1=O,14.4%,-12.3%,50.1µM*,35.5µM*,22.4µM*,u
COCCn1ncc(N2CCC(C(=O)N3CCN(C(C)C)CC3)C2)cc1=O (configuration not stated),x,x,x,x,-13.5%,x
Cc1ccc(S(=O)(=O)N2CCN(CC(=O)N/N=C/c3ccccc3OCC(=O)O)CC2)cc1,14.3%,-13.6%,16.5%,x,2.2%,39.8µM*
CCN(CC)C(=O)C1CCCN(Cc2ccc(OC)c(C)c2)C1 (configuration not stated),u,u,-8.9%,-49.3%[12.7 µM],u,0.891µM*
COc1ccc(N2CCN(c3nc4cc(C)ccc4cc3C=O)CC2)cc1,u,12.6µM*,-5.0%,25.1µM*,-16.8%,22.4µM*
CCNC(=S)N(Cc1cc2cc(C)ccc2[nH]c1=O)C1CCCC1,13.7%,u,56.2µM*,u,-22.6%,-22.2%
Cc1[nH]c2c(ccc3ccccc32)c1C,x,x,x,x,15.8µM*,x
Cc1ccc(NC(=O)CN(C)S(=O)(=O)c2ccc3[nH]c(=O)oc3c2)c(C)c1,34.1%,3.7%,11.6%,0.2%,u,-13.5%
Cc1nn(-c2ccccc2)c2c1C(c1cccnc1)N1C=C(S(=O)(=O)N3CCCCC3)C=CC1=N2 (configuration not stated),-30.4%,-36.3%,-0.7%,79.4µM*,u,u
Cc1ccc(Sc2c(C)nn(C(C)(C)C)c2OC(=O)C(C)(C)C)cc1,95.0%,52.1%,x,18.2%[59 µM],-15.9%,55.3%
Cc1ccc(S(=O)(=O)CCc2nnc(NC(=O)c3cnccn3)s2)cc1,25.2%,-1.6%,2.4%,u,-7.3%,u
CCOc1ccc(-n2c(=S)sc3c(=O)n(-c4ccccc4)c(SC)nc32)cc1,-6.8%,-12.0%,-3.2%,19.2%,0.0%,-26.8%
COc1cc(OC)c(/C=C(\C#N)C(=O)O)cc1Br,x,x,x,x,-20.4%,x

# Screens (PubChem BioAssay)
